Source: PubChem
The full list was thinned out, with hits kept by preference.
ROC1-CUL1 inh – inhibitors of human ROC1-CUL1 ubiquitin ligase activity; in vitro K48 di-Ub FRET, acceptor:donor ratio, 45 min; 140,000 tested, 0.6% active; inhibition, % at 10 µM; AID 1347404, 2020; in the data active = inhibition above about 25%
Numbers stand for hits; . = inactive.

SMILES	ROC1-CUL1 inh
N#CC(C#N)=Cc1ccc([N+](=O)[O-])s1	27.0
COC(=O)CC1=C(C(=O)OC)C2(C(=O)N(Cc3ccccc3F)c3ccccc32)C(C#N)C(=N)O1 (centres undefined)	.
O=C1NC(=S)NC(=O)C1=Cc1ccccc1OCc1ccc(C(=O)O)cc1	.
Cc1ccc(C)c(CN2CCN(CC(C)(C)C)C(CCO)C2)c1 (centres undefined)	.
CCC1(c2ccccc2)C(=O)NC(=O)N(C(=O)c2ccc(OC)cc2)C1=O (centres undefined)	.
CN1C(=O)N(C)C(=O)C(Cl)(Cl)C1=O	32.7
CCOC(=O)C1=C(C)OC(=N)C(C(=O)OC)C12C(=O)N(C)c1ccccc12 (centres undefined)	.
COc1cccc(C(=O)C2CCCN(Cc3cnn(C)c3)C2)c1 (centres undefined)	.
CCOC(=O)CC1=C(C(=O)OCC)C2(C(=O)Nc3ccccc32)C(C(=O)OC(C)C)C(=N)O1 (centres undefined)	.
O=C(CSC(c1ccccc1)c1ccccc1)N1CCOCC1	.
CSc1cc([N+](=O)[O-])cc([N+](=O)[O-])c1	.
CC1=NN(c2ccccc2)C(=O)C1SC(F)(F)C(F)(Cl)OC(F)(F)F (centres undefined)	.
CN1C2CCC1CC(OC(=O)/C=C/c1ccccc1)C2 (centres undefined)	.
COc1ccc(CNCCc2ccc(Cl)cc2)c(OC)c1	.
CN(Cc1ccc(F)cc1)c1ccc(OCC(=O)N2CCN(C/C=C/c3ccccc3)CC2)nn1	.
O=C1C(=O)c2ccccc2-c2ccccc21	98.0
Cc1ccc(C)c(OCC#CCN2CCOCC2)c1	.
Clc1ccc2c(c1)C(c1ccccc1Cl)=NCc1nnc(CSC3CCCCC3)n1-2	.
COC(=O)OCC12CCC(O1)C1(C)C(=O)OCC21 (centres undefined)	56.0
O=C1N=C(Cl)C(Br)C(=O)N1 (centres undefined)	.
Cc1cc(/C=C2\C(=O)NC(=O)N(Cc3ccccc3)C2=O)c(C)n1-c1ccc(Cl)c(C(=O)O)c1	35.8
N#C/C(=C/c1ccccc1)C(=O)Nc1ccc(Cl)cc1C(=O)c1ccccc1	.
Cc1c(C(=O)Nc2cc(Cl)cc(Cl)c2)cccc1[N+](=O)[O-]	.
COc1ccc(N2C(=O)/C(=C/c3cc(C)n(-c4ccc(C(=O)O)cc4C)c3C)C(=O)NC2=S)c(OC)c1	36.7
O=C1NC(=O)N(c2ccccc2)C(=O)/C1=C\c1ccccc1	.
SMILES	ROC1-CUL1 inh
C=CCN1C(=O)/C(=C/c2ccc(Br)s2)C(=O)NC1=S	.
Cc1cc(-c2nc(-c3c(C)ncc4c3CCNC4)no2)no1	.
CN1CCc2nc(SCc3ccc(F)cc3)c(C#N)cc2C1	.
COc1cc(C(=O)OC2(C(=O)O)CC3CCC(C2)N3C)cc(OC)c1OC (centres undefined)	.
N#CC(C#N)=Cc1csc2ccccc12	.
Cc1cc(/C=C2\C(=O)NC(=S)N(c3cccc(Cl)c3)C2=O)c(C)n1-c1cc(C(=O)O)cc(C(=O)O)c1	55.4
CCN(CC)C(=O)c1ccc2c(c1)CC(C)N2S(C)(=O)=O (centres undefined)	.
CN(C)CC(Cl)c1ccccc1Br (centres undefined)	.
CCOc1ccc(N2C(=O)/C(=C/c3cc(C)n(-c4ccc(S(N)(=O)=O)cc4)c3C)C(=O)NC2=S)cc1	27.6
COc1ccccc1C1c2c(c3ccccc3sc2=O)OC(=N)C1C#N (centres undefined)	.
N#CC1C(=N)Oc2c(c(=O)oc3ccccc23)C1c1ccccc1C(F)(F)F (centres undefined)	.
C=CCN1C(=O)/C(=C/c2cc(C)n(-c3cccnc3)c2C)C(=O)NC1=S	.
C=CCN1CCN(C(=O)COc2cccc(Br)c2)CC1	.
CC(=O)OC1CC[C@@]2(C)C(=CC(=O)C3C2CC[C@@]2(C)C3CC[C@@H]2OC(=O)c2ccccc2)C1 (some centres undefined)	.
Cc1cccn2c(CNC(C)Cc3cccnc3)c(C(=O)N3CCOCC3)nc12 (centres undefined)	.
O=C1C(=O)c2cccc3cccc1c23	.
COCCN1Cc2ccccc2C1=N	.
O=C1NC(=O)N(Cc2ccc(F)cc2)C(=O)/C1=C\c1ccoc1	75.8
Cc1cccc(-n2c(-c3ccccc3C)nc3ccccc3c2=O)c1	.
COc1ccc(C(=O)C2CCCN(C)C2)cc1F (centres undefined)	.
Cc1ccc(CC(=O)N2CCN(Cc3ccco3)CC2)cc1	.
COc1ccc(C=C2C(=O)NC(=S)NC2=O)c(OC)c1	.
CC(C)c1ccc(C2c3c(c4ccccc4oc3=O)OC(=N)C2C#N)cc1 (centres undefined)	.
O=C1C(=O)c2c3ccccc3cc3cccc1c23	.
O=C1NC(=S)N(c2cccc(F)c2)C(=O)/C1=C/c1ccc(Br)o1	93.8
